LMP1 NFkB inh: EBV LMP1-driven NF-kappaB luciferase reporter inhibitors, primary screen, cell-based, luminescence, single point; inhibition, % at 12.5 µM; LMP1-induced NF-kappaB luciferase reporter cells; actives 0.69% (n = 350,000); AID 504558, 2011; in the data active = inhibition above about 41%; inconclusive = no clear call, values can overlap the other calls
MITF TRPM1 inh: inhibitors of MITF-dependent TRPM1 promoter reporter, primary screen, cell-based, SK-MEL-5, single point, luciferase; SK-MEL-5 TRPM1 promoter luciferase, 24 h; inhibition, % at 12.5 µM; actives 0.83% (n = 330,000);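 active = mean inhibition across replicates of 60% or more, whatever share of single replicates reaches that level; inconclusive = some that reach 60%, reason not given; inactive = mean inhibition across replicates below 60%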
Wnt bcat act: Wnt/beta-catenin pathway activators, primary screen, cell-based, plate reader, single point; Wnt/beta-catenin reporter cell assay, activator; activation, % at 9.35 µM; actives 1.2% (n = 300,000); AID 743398, 2014; in the data active = activation above about 30%, passing the limit was not always enough; inconclusive = no clear call, values can overlap the other calls
Statin myotox sup: suppressors of statin myotoxicity in C2C12 myotubes, primary screen, cell-based, single point, plate reader; rescue of ATP level, % at 7.49 µM; C2C12 myotubes + simvastatin, ATP luminescence, 48 h; scaled: DMSO 0, geranylgeraniol control 100; actives 0.78% (n = 330,000); AID 602340, 2012;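 active = mean ATP rescue above about 67%, or every replicate alone reaching that limit, limit read from the data, passing the limit was not always enough; inconclusive = no clear call, values can overlap the other calls; inactive = mean under the limit and some replicate under it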;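 also: myotubes were challenged with 10 µM simvastatin during compound exposure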
esBAF inh: Bmi1 luciferase reporter increase in mESCs, primary screen, esBAF inhibitor project, mouse ES cells, Bmi1 luciferase knock-in, single point; 24 h; 100% = twice the neutral-well signal; reporter increase, % at 12.5 µM; actives 2% (n = 350,000); AID 602393, 2012; in the data active = activation above about 40%; inconclusive = no clear call, values can overlap the other calls;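 also: a rise in the Bmi1 reporter signal indicates esBAF inhibition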
MITF TRPM1 HTS: activators of MITF-driven TRPM1 promoter reporter, primary screen, cell-based, SK-MEL-5, luciferase, single point; SK-MEL-5 TRPM1-promoter luciferase, 24 h; % of positive control, neutral wells = 0; activation, % at 12.5 µM; actives 0.75% (n = 300,000); AID 588334, 2011;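 active = mean activation of at least 80% with every replicate also reaching 80%; inconclusive = mean reaches 80% but some replicate falls short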
Hits are given with their value; – = inactive; ? = inconclusive; · = not tested or not shown; ! = repeats disagree. The list is not random: actives were taken first. Their share in the collection is about 4%.

SMILES | LMP1 NFkB inh | MITF TRPM1 inh | Wnt bcat act | Statin myotox sup | esBAF inh | MITF TRPM1 HTS
N#C/C(=C\c1cccs1)C(=O)NCC1CCCO1 (configuration not stated) | – | – | 39 | – | – | ·
Oc1ccc(-c2csc(Nc3ccccn3)n2)c(O)c1 | – | – | – | – | 80 | ·
Clc1ccccc1-c1nc(-c2ccc(Br)o2)no1 | – | – | – | – | – | ·
O=c1onc(-c2ccccc2)c2ccccc12 | – | – | – | · | · | ·
N#CCCN1CCN(C(=S)c2ccc(-c3ccc(Cl)c(Cl)c3)o2)CC1 | – | – | · | – | 45.6 | –
Cc1nc(-c2ccccc2)nc2[nH]c(=O)n(-c3ccccc3)c(=O)c12 | – | – | ? | – | 43 | ·
Cc1ccc(NS(=O)(=O)c2ccc(NC(=O)CN(c3cc([N+](=O)[O-])ccc3C)S(C)(=O)=O)cc2)c(C)c1 | – | – | – | · | · | –
CC=Cc1ccc2n(c1=O)C[C@@H]1[C@@H](CO)[C@H](C(=O)NCc3ccccc3)[C@H]2N1CC (mixture of isomers) | · | · | · | – | – | ·
CN(C)Cc1c(O)ccc2c1O/C(=C\C=C\c1ccccc1)C2=O | – | 93 | – | ? | – | –
CCCCCCCCCCOC(=O)Cn1c(COc2ccccc2OC)[n+](C)c2ccccc21 | – | 83 | – | – | – | ·
CCN1C(=O)/C(=C\N(C(C)=O)c2ccccc2)OC1=S | – | – | · | – | 45 | –
Cc1ccc(S(=O)(=O)Nc2cccc3c2O[C@H](CN(C)C(=O)Nc2c(C)noc2C)[C@@H](C)CN([C@H](C)CO)C3=O)cc1 | · | · | · | – | – | ·
Oc1c(CN2CCCCC2)cc(COCc2ccccc2)c2cccnc12 | 79.5 | 88.0 | – | – | – | –
CCC(c1nnnn1Cc1ccc2c(c1)OCO2)N1CCN(CC)CC1 (configuration not stated) | – | – | – | – | – | –
COc1cc(C(=O)NCc2ccc(-c3nc4ccccc4s3)cc2)cc(OC)c1OC | – | – | – | · | · | –
Clc1ccc(OCc2nc(-c3ccncc3)no2)cc1 | – | – | – | – | 62 | –
Clc1ccc(CN2CCN(/N=C/c3ccco3)CC2)cc1 | – | – | – | – | – | –
COc1ccc(-c2ccc(C(=O)C3CC3)cc2)cc1 | – | – | – | – | – | 107
O=C(NCC1CCCO1)C(c1cccnc1)N(C(=O)Cc1cccs1)c1ccccc1 (configuration not stated) | – | – | – | – | 69.3 | –
Cc1onc(-c2ccccc2Cl)c1C(=O)N1CCN(c2nc3ccccc3s2)CC1 | – | – | 44.0 | – | – | –
O=C(O)c1ccc(/C=N/Nc2cccc(C(F)(F)F)c2)cc1 | – | – | – | – | 88 | 111
CCc1ccc(C(=O)Nc2cc(C)ccc2F)s1 | – | – | – | – | 66 | –
O=C1C=C(Nc2ccccc2O)c2ccccc2C1=O | – | 100 | – | – | – | –
Cc1cc2[nH]c3c(c[n+](C)c4ccccc34)c2cc1C | – | 101 | – | · | · | –
O=C(CCc1ccc(F)c(F)c1)NC1CCCN(Cc2ccc(Cl)cc2)C1 (configuration not stated) | 79.9 | – | – | – | – | –
SMILES | LMP1 NFkB inh | MITF TRPM1 inh | Wnt bcat act | Statin myotox sup | esBAF inh | MITF TRPM1 HTS
Cc1nn2c(NCc3ccccn3)cc(C(C)(C)C)nc2c1-c1ccccc1 | – | – | – | – | – | –
C[C@H]1CCCCO[C@@H](CN(C)C(=O)C2CCCCC2)[C@@H](C)CN([C@@H](C)CO)C(=O)c2cc(NS(C)(=O)=O)ccc2O1 | · | · | · | – | – | ·
O=C(Cc1n[nH]c(=O)c2ccccc12)OCc1c(Cl)cccc1Cl | – | – | – | – | – | –
Cn1c(N)c(C(=O)CN2CCc3ccccc3C2)c(=O)n(C)c1=O | – | – | – | – | – | –
Cc1ccc(-c2c[n+](Cc3ccc(Cl)c(Cl)c3)c3n2CCC3)cc1 | – | 72.3 | – | · | · | –
Nc1ccc2nc(-c3cc(Cl)c(N)c(Cl)c3)[nH]c2c1 | – | – | 43 | – | 48 | –
O=C(O)c1cc(N/N=C/c2ccncc2)ccc1Cl | – | – | – | – | – | –
O=C(OCC(=O)N1CCN(Cc2ccccc2)CC1)c1cc(Cl)ccc1[N+](=O)[O-] | – | – | 37 | – | – | –
CCOc1ccc(CNCCCSc2ncccn2)cc1 | – | – | – | – | – | –
O=C1C=C(Nc2ccc(F)cc2)c2ccccc2C1=O | – | 97 | – | – | – | –
COc1cc(/C=N/n2cnnc2)ccc1OCc1ccccc1 | – | – | · | – | – | –
CCOC(=O)c1nnn(CC(=O)NC(=O)Nc2cccc(CC)c2)c1C(=O)OCC | – | – | 36 | – | – | –
Cc1cccc(-c2nnc(NC(=O)c3ccco3)s2)c1 | – | – | – | – | 59 | –
O=C(C#Cc1ccccc1)Nc1cccc(F)c1 | – | – | – | 159.2 | – | ·
O=C(/C=C/c1ccco1)NC(=S)Nc1cc(-c2nc3ccccc3s2)ccc1Cl | – | – | 50 | · | · | –
O=C1C2ON(c3ccccc3)C(c3ccccn3)C2C(=O)N1c1ccc(Br)cc1 (configuration not stated) | – | – | · | – | – | –
O=S(=O)(NC1=NCCCCC1)c1ccc(F)cc1 | – | – | – | – | – | –
CCOc1ccc2c(c1)nc(SCC(=O)c1ccc(Br)s1)n2C | – | – | – | 70 | – | –
CN(Cc1ccccc1)C(=O)COC(=O)CCC(=O)c1ccc(Cl)cc1 | – | – | – | – | – | –
Cn1c2ccccc2c2cc(C(=O)N3CCN(CCO)CC3)sc21 | – | – | · | – | – | ·
COc1cc([N+](=O)[O-])cc(/C=N/NC(=O)c2ccc(NC(=O)c3ccc(C)cc3)cc2)c1O | – | 72 | – | – | – | –
CN(C)c1ccc(NC(=O)Cn2cc3c(n2)CCCC3)cc1 | – | – | – | – | 44 | –
C[C@@H]1CN([C@@H](C)CO)C(=O)c2cc(-c3ccncc3)cnc2O[C@H]1CN(C)C(=O)CN1CCOCC1 | · | · | · | – | – | ·
O=C(CCCc1nc(-c2ccccc2)no1)Nc1cccnc1 | – | – | – | 86 | – | –
Cc1cccc(-c2cc(C(=O)NCc3ccccn3)c3ccccc3n2)c1 | – | – | – | · | · | –
SMILES | LMP1 NFkB inh | MITF TRPM1 inh | Wnt bcat act | Statin myotox sup | esBAF inh | MITF TRPM1 HTS
CCS(=O)(=O)Nc1ccc2c(c1)C(=O)N(C)C[C@H](OC)[C@@H](C)CN(C(C)=O)[C@@H](C)CO2 | · | · | · | – | – | ·
CC(=O)Nc1ccc(C(=O)N2CCCC(c3cc(C(=O)NCc4cccnc4)no3)C2)cc1 (configuration not stated) | · | · | – | – | – | ·
CC(=O)O[C@@H]1C[C@H]2C(C)(C)C(=O)C=C[C@]2(C)[C@H]2CC[C@@]3(C)[C@H](c4ccoc4)OC(=O)[C@H]4O[C@]43[C@@]21C | – | – | – | – | – | –
CCCCNc1c(-c2cccc(SC(C)CC)c2)nc2ccc(Cl)cn12 (configuration not stated) | – | – | – | – | – | –
O=C(CCSc1ccc(Cl)cc1)N1CCN(c2ccc(O)cc2)CC1 | – | – | – | · | · | –
CCCCOc1ccc(N2C(=O)C(C)CNC2=S)cc1 (configuration not stated) | – | – | – | · | · | –

Bioassay records (PubChem)
